D1 PAM = human D1 dopamine receptor positive modulation; HEK293 TREx D1 cells, calcium flux, dopamine EC20 potentiation; 360,000 compounds, 0.036% hits; P21728; potentiation, % at 10 µM; AID 504651; in the data active = potentiation above about 30%; note: 0% is about no effect
Target sequence (P21728 whole entry, looked up): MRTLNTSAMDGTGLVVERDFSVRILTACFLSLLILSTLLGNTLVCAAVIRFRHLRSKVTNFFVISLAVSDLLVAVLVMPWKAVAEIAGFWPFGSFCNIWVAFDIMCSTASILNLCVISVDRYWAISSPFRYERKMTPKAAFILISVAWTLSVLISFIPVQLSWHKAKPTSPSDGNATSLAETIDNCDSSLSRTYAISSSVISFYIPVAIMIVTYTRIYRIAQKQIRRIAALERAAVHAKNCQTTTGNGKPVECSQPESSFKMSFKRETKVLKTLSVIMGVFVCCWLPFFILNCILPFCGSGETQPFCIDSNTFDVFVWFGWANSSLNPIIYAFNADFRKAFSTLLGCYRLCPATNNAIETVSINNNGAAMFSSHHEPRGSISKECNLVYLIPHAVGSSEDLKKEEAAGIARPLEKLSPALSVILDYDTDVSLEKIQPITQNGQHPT
TRHR ag = TRH receptor (human) agonism. P34981. TRHR cells, calcium flux fluo-8, FDSS agonist mode. activation, % at 2 µM. 360,000 compounds, 0.18% hits; note: 0% is about no effect
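In this calcium-flux screen, cells bearing human TRHR are dye-loaded with fluo-8, baselined for 10 cycles, then exposed to library compounds; positive kinetic calcium responses during the agonist phase mark hits, with TRH as control.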
TRHR PAM = TRH receptor (human) allosteric enhancement; AID 493056; TRHR cells, fluo-8 calcium fluorescence, EC20 TRH enhancement; enhancement, % at 2 µM; 360,000 compounds, 0.66% hits; in the data active = enhancement above about 30%; note: 0% is about no effect
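Enhancer read-out: after compound pinning and an initial kinetic agonist-mode read, an EC20 of TRH (10 nM final) was injected and fluo-8 calcium signal (Ex 480/Em 530) followed at 1 s/cycle for 100 cycles in TRHR-expressing cells.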
D1 antagonist = antagonists of human D1 dopamine receptor | P21728 | HEK293 TREx D1 cells, calcium flux, dopamine EC80; hits give low values | activity change, negative = inhibition, % at 10 µM | 360,000 compounds, 3.2% hits | AID 504652; in the data active = activity change below about -30%; note: % is set by controls: 0 for no effect and ±100 for the full control effect
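Antagonism measured as reduced calcium response to an EC80 dopamine addition following 180 s compound pre-read; cells were inducible HEK293 Trex D1 plated overnight at 30 C, read kinetically at 1 cycle/sec.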
D1 agonist = activates the human D1 dopamine receptor | HEK293 T-REx D1 cells, calcium flux, agonist mode | P21728 | activation, % at 2 µM | 360,000 compounds, 1% hits; note: 0% is about no effect
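Inducible HEK293 T-REx D1 cells, force-coupled to calcium signalling, were plated at 4000 cells/well with tetracycline and held overnight at 30 C. After no-wash calcium dye loading, compound-evoked calcium rise over 180 s flagged agonists.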
* marks the source's active call; other numbers are inactive results; ! = a repeat was not active. A selection: hits, their analogues and other compounds. The true share with any hit is near 4.6%. Cut-off read from the data, not from the text of the source, unless noted: active = activation above about 30%; inactive = the rest.

What do the screens show for `CC(=O)Nc1ccc2c(c1)OCCOCCOc1cc(NC(C)=O)ccc1OCCOCCOCCO2`?
D1 PAM: -3.5; TRHR ag: -0.9; TRHR PAM: -22.7; D1 antagonist: -70.2*; D1 agonist: 1.3

Results for O=C(Nc1ccc(NC(=O)c2cc3ccccc3o2)cc1)c1ccc2c(c1)OCCO2 ?
D1 PAM: 0.9; TRHR ag: -0.6; TRHR PAM: 3.5; D1 antagonist: -42.8*; D1 agonist: 3.2

Results for Cc1ccc(OCC(=O)O/N=C(\N)c2ccncc2)c(C)c1 ?
TRHR ag: -0.6; TRHR PAM: 8.6; D1 antagonist: -30.6*; D1 agonist: 6.9

What do the screens show for `Cc1ccc(C)c(NC(=O)c2nnn(Cc3ccccc3)c2N)c1`?
D1 PAM: 3.8; TRHR ag: 2.9; TRHR PAM: -0.9; D1 antagonist: 25.1; D1 agonist: 16.9

What do the screens show for `CCN(CC(=O)Nc1ccccc1OC)C(=O)CCc1ccccc1`?
D1 PAM: 5.5; TRHR ag: 0.3; TRHR PAM: 39.5*; D1 antagonist: 7.2; D1 agonist: -3.5

What do the screens show for `Cc1ccc(NC(=O)N(CCC#N)Cc2ccccc2)cc1`?
D1 PAM: 2.9; TRHR ag: -0.4; TRHR PAM: -3.4; D1 antagonist: 0.0; D1 agonist: 1.3

How did COc1ccc(CNC(=O)c2ccc(NC(=O)C3=CSCCO3)cc2)cc1 do in these assays?
D1 PAM: -7.6; TRHR ag: -0.6; TRHR PAM: 34.4*; D1 antagonist: 4.9; D1 agonist: 1.0

What do the screens show for `CC(=O)c1cccc(NC(=O)c2cc(C(C)C)on2)c1`?
D1 PAM: 0.5; TRHR ag: 0.1; TRHR PAM: 1.9; D1 antagonist: -36.1*; D1 agonist: 3.4

What do the screens show for `O=C(CN1CCN(c2ccccc2F)CC1)c1c[nH]c2ccccc12`?
D1 PAM: -8.3; TRHR ag: 0.5; TRHR PAM: -5.1; D1 antagonist: -5.8; D1 agonist: 9.9

How did NC(=S)C1COc2ccccc2O1 (stereo unspecified) do in these assays?
D1 PAM: 2.4; TRHR ag: -0.3; TRHR PAM: -3.9; D1 antagonist: 5.8; D1 agonist: 1.4

Results for COc1ccc(NC(=O)C2CCN(S(=O)(=O)c3ccc4c(c3)CCCC(=O)N4)CC2)c(OC)c1 ?
D1 PAM: 0.1; TRHR ag: -0.6; TRHR PAM: 25.7; D1 antagonist: -5.6; D1 agonist: 0.7

How did COC(=O)C1=C(C)N(C)C(C)=C(C(=O)OC)C1c1ccc(C(=O)OC)cc1 do in these assays?
D1 PAM: -1.1; TRHR ag: 0.9; TRHR PAM: 5.7; D1 antagonist: -2.7; D1 agonist: 0.1

What do the screens show for `CCOc1cc(/C=N/Nc2nncc(-c3ccccc3)n2)ccc1O`?
D1 PAM: 7.1; TRHR ag: 0.4; TRHR PAM: 2.6; D1 antagonist: -18.7; D1 agonist: -0.8

Results for O=C(c1cc2cc(F)ccc2[nH]1)N1CCc2ccccc21 ?
D1 PAM: -4.4; TRHR ag: 0.5; TRHR PAM: -2.3; D1 antagonist: -9.8; D1 agonist: 0.4

How did CCCCCCCOC(=O)C[N+](C)(C)CCOC1CC2CCC1(C)C2(C)C (stereo unspecified) do in these assays?
D1 PAM: 5.8; TRHR ag: 1.3; TRHR PAM: -1.5; D1 antagonist: 41.8; D1 agonist: 131.1*

Results for COc1cc(CNCCN2CCOCC2)ccc1OCC(=O)NC(C)(C)C ?
D1 PAM: -20.5; TRHR ag: -0.2; TRHR PAM: 7.4; D1 antagonist: -1.0; D1 agonist: 32.4*

How did CCCC(/C=C/c1ccc(OC(C)=O)cc1)=C1/c2ccccc2C(=O)N1c1ccccc1 do in these assays?
D1 PAM: 1.8; TRHR ag: -0.2; TRHR PAM: -1.4; D1 agonist: 2.0

What do the screens show for `Cc1ccccc1OCC(=O)Nc1ccc2[nH]c(=O)sc2c1`?
D1 PAM: -4.5; TRHR ag: 0.2; TRHR PAM: -3.9; D1 antagonist: -48.6*; D1 agonist: 14.3

Screens deposited in PubChem BioAssay by National Center for Advancing Translational Sciences (NCATS).
